These results are taken from PubChem BioAssay.

The target of test [1] is Tumor necrosis factor receptor superfamily member 10B (Homo sapiens) (UniProt O14763). Briefly: viability loss of caspase-8 NB7 cells with TRAIL – with/without TRAIL, luminescence panel, confirmation (AID 651596). The conditions noted are these: NB7 neuroblastoma + caspase-8, TRAIL sensitization, NB7 Caspase-8, with TRAIL, mean of runs, at 10 µM, stronger effect = higher value.
Assay in test [2]: as above
The settings on record: NB7 neuroblastoma + caspase-8, without TRAIL, NB7 Caspase-8, without TRAIL, mean of runs, at 10 µM.

Sequence of Tumor necrosis factor receptor superfamily member 10B (Homo sapiens) (O14763 whole entry, looked up): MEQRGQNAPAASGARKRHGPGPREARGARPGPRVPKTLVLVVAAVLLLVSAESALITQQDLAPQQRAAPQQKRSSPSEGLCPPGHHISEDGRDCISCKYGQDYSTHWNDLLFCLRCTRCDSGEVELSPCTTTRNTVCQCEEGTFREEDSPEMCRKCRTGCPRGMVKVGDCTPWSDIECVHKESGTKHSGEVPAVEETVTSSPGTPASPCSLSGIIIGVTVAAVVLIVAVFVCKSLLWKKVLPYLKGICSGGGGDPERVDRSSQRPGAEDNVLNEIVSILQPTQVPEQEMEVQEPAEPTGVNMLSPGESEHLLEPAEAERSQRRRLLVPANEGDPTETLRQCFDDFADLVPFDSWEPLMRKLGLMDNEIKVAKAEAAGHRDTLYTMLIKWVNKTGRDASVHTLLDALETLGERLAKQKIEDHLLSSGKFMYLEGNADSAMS

On to `Cc1ccc(C(=O)Nc2nc3ccccc3c(=O)s2)cc1`, for which the activity in test [1] was 80.8%; in test [2], 80%.
Consider `CN(C)c1ccc(-c2nc3ccccc3n2C)cc1`, for which the activity in test [1] is 92.3%; in test [2] it was 89.8%.
Turning to `COc1ccc2nc(-c3cccc(N)c3)[nH]c2c1`, the results for the activity in test [1] and in test [2] were 55.8% and 41.4%, respectively.
For `COc1ccc(NC(=O)c2ccccn2)cc1`, the activity was 75% in test [1] and 69.8% in test [2].
For `CC(=O)Nc1ccc(C=NNc2nnc(NN=Cc3ccc(NC(C)=O)cc3)c3ccccc23)cc1` the same measures were 68.6% and 67.4%.
`FC(F)(F)c1cccc(-c2nc3nc(Cl)c(Cl)nc3[nH]2)c1`: the values for the activity in test [1] and in test [2] were 57.3% and 42.6%, respectively.
With `C[C@@H](NC(=O)c1ncn2c1c(=O)[nH]c1ccc(Br)cc12)c1ccccc1`, the activity is 20.2% in test [1] and 13% in test [2].
With `Cc1ccnc(NC(=O)/C=C/c2cccs2)c1`, the activity in test [1] was 84.1%; in test [2] it was 81.5%.
For the compound `Cc1cccc(/C=N/Nc2nncc3ccccc23)c1`, the activity came out at 80.9% in test [1] and 69.2% in test [2].
For `Cc1ccc(-c2nc3ccccc3[nH]2)s1` the same measures were 58.9% and 58.2%.
On to `O=C(Cn1c2ccccc2c(=O)c2ccccc21)N/N=C/c1cc([N+](=O)[O-])ccc1N1CCCCCC1`, for which the figures for the activity in test [1] and in test [2] were 49.8% and 48%, respectively.
In the case of `CCCCCCCCCCCCCCC[C@@H](O)[C@@H](N)CO`, the activity worked out at 84.5% in test [1] and 79.7% in test [2].
Turning to `CC(C)(C)c1ccc(NC(=O)c2ccsc2)cc1`, the activity was found to be 73.7% in test [1] and 71.9% in test [2].
`Cc1nc2cc(Nc3nnc(-c4ccccc4)c4ccccc34)ccc2n1C`: the activity in test [1] turned out to be 87.9%; in test [2] it was 83.9%.
For `COc1ccc(C(=O)Nc2ccccc2C(=O)N/N=C/c2ccccn2)cc1OC`, the activity in test [1] amounted to 80.7%; in test [2], 59.5%.
For `Cc1cc(C)n(-c2ccc(C(=O)Nc3ccc(C)c(S(=O)(=O)N4CCOCC4)c3)cc2)n1` the same measures were 63.5% and 24.2%.
Consider `O=C(OCn1ncc(Cl)c(Cl)c1=O)c1ccccc1Cl`, for which the activity was 99.1% in test [1] and 99.3% in test [2].
`C/C(=N\Nc1nc2ccccc2[nH]1)c1ccccn1`: the activity in test [1] came out at 51.5%; in test [2], 68.5%.
As for `CN(Cc1ccccc1)C(=O)c1ccc(Nc2nc(C(N)Cc3ccc(C(F)(F)F)cc3)cs2)nc1` (centres undefined), the activity is 93% in test [1] and 98.2% in test [2].
Taken in the same sequence, the figures for `Cc1cc(C)c2c(=N)c3ccccc3n(CCCCCCCCn3c4ccccc4c(=N)c4c(C)cc(C)nc43)c2n1` were 78.3% and 98.7%.
Consider `Clc1ccc(-c2nc3n(n2)Cc2ccccc2-3)cc1`, for which the activity in test [1] stood at 65.8%; in test [2], 76.6%.
On to `Oc1cccc(/C=N/Nc2cccc3cccnc23)c1`, for which the activity was determined as 48.6% in test [1] and 34.2% in test [2].
For `O=C(NC1CCCCC1)c1n[nH]c2c1CCCCC2` the same measures were 82.1% and 80.8%.
For `Cn1c(NC(=O)c2ccc(F)cc2)nc2ccccc21`, the activity came to 45.1% in test [1] and 57.1% in test [2].
In the case of `Cc1nn(-c2ccccc2)c(Cl)c1CN(C(=O)CCl)c1cccc2ccccc12`, the activity came out at 98.8% in test [1] and 99.7% in test [2].
With `Clc1ccccc1Nc1nnc(-c2ccncc2)s1`, the activity in test [1] stood at 61.3%; in test [2], 63.3%.
For the compound `Nc1ccc(-c2cnc(-c3ccc(N)cc3)nc2)cc1`, the activity in test [1] amounted to 74.7%; in test [2], 71.7%.
As for `COc1ccc(N2Cc3ccc(OC)c(OC)c3C2=O)cc1`, the activity turned out to be 40.6% in test [1] and 37.8% in test [2].
For `Cc1cc(C)n(-c2nc(Nc3ccccc3C(F)(F)F)nc(-n3nc(C)cc3C)n2)n1` the same measures were 51.8% and 71.9%.
`COc1ccc(/C=N/OC(=O)Nc2ccccc2OC)cc1`: the figures for the activity in test [1] and in test [2] were 56.9% and 63.3%, respectively.
Take `CN(NC(=O)c1cccc(Cl)c1)c1nc(-c2ccccc2)nnc1C(F)(F)F`: the activity is 75.1% in test [1] and 39.9% in test [2].
Regarding `O=C(Nc1nc2ccccc2[nH]1)c1ccccc1OC(F)F`, the activity in test [1] was determined as 76%; in test [2], 82.2%.
As to `Cc1cc(C)c2sc(N(CCCN(C)C)C(=O)c3ccc(S(=O)(=O)N4CCc5ccccc5C4)cc3)nc2c1`, the values for the activity in test [1] and in test [2] were 93.1% and 93.8%, respectively.
With `C/C(=N\NC(=O)c1ccc(Cl)cc1)c1ccccn1`, the activity in test [1] stood at 32.2%; in test [2], 51%.
For `Nc1nc2ccccc2n1C(=O)c1ccc(F)cc1` the same measures were 91.5% and 91%.
`O=C(Nc1nc2ccccc2s1)c1ccc(OCC2CCCO2)cc1` (centres undefined): the activity in test [1] worked out at 73.5%; in test [2] it was 67%.
For `O=c1c2c(nc3cc(-c4ccc(F)cc4)[nH]n13)CCCC2` the same measures were 71.5% and 68.3%.
With `O=C(NC1CC1)C1CCN(S(=O)(=O)c2ccc(Cl)c([N+](=O)[O-])c2)CC1`, the activity in test [1] was 65.2%; in test [2], 88.2%.
Consider `c1ccc2nc3c(nc2c1)[nH]c1ccccc13`, for which the activity was 45.7% in test [1] and 44.5% in test [2].
Turning to `CN(NC(=O)c1ccc(Cl)cc1)c1nc(-c2ccccc2)nnc1C(F)(F)F`, the values for the activity in test [1] and in test [2] were 61.9% and 57.8%, respectively.
Consider `CSc1ccc(C2NC(=O)c3ccccc3N2)cc1` (centres undefined), for which the activity in test [1] turned out to be 31.3%; in test [2] it was 45.8%.
With `O=C(CCl)Nc1ncc(S(=O)(=O)c2ccc([N+](=O)[O-])cc2)s1`, the activity in test [1] came out at 95.9%; in test [2] it was 92.3%.
As to `N#CC1=C(N)N2C(=C(C#N)C1c1cccc(Br)c1)Nc1ccccc12` (centres undefined), the activity is 55.6% in test [1] and 61.6% in test [2].
Regarding `O=c1[nH]c(Nc2nc3ccccc3o2)nc2c1CCCC2`, the figures for the activity in test [1] and in test [2] were 79.8% and 57%, respectively.
For the compound `Cc1cc(C(=O)COC(=O)c2cccn2C)c(C)n1Cc1ccco1`, the figures for the activity in test [1] and in test [2] were 54.5% and 39.2%, respectively.
As to `CCn1cc(C(=O)NCC(OC)OC)c(=O)c2cc(S(=O)(=O)N3CCC(C)CC3)ccc21`, the activity in test [1] stood at 57.3%; in test [2], 64.5%.
As for `Cc1ccc(S(=O)(=O)NC(=O)NC2=NC(C)(C)N(c3ccc(Cl)c(Cl)c3)C(N)=N2)cc1`, the activity in test [1] was found to be 77.4%; in test [2], 84.2%.
